Source: PubChem BioAssay (National Center for Advancing Translational Sciences (NCATS))
Rows were chosen to be rich in hits. Some 19% of all compounds tested hit in one or more screens of this group.
DT40 TDP1 no CPT: qHTS for Inhibitors of human tyrosyl-DNA phosphodiesterase 1 (TDP1): qHTS in cells in absence of CPT. DT40 Tdp1-/- hTDP1 cells, no CPT, ATP luminescence, 48 h. Potency, µM (titrated, usually from 46.2 µM), for the others: at the highest dose activity change, negative = growth inhibition, actives largely listed as inhibitors. 420,000 compounds, 15% hits. AID 686978, 2013; also: nearly all actives have a fitted effect of over 55% in size
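Compound effects on proliferation are scored in DT40 Tdp1-/-;hTDP1 cells in the absence of CPT. ATP levels (CellTiter-Glo luminescence) are recorded after a ≥48 hr, 37 °C incubation.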
KB-3-1 tox: kills parental KB-3-1 adenocarcinoma cells | KB-3-1 viability, CellTiter-Glo ATP luminescence, 72 h | Potency, µM (titrated, usually from 46.1 µM), actives largely listed as cytotoxic | 400,000 compounds, 1.4% hits | AID 1347075; also: nearly all actives have a fitted effect of over 60% in size
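Cytotoxicity in the drug-sensitive parental line KB-3-1 was scored as loss of CellTiter-Glo luminescence following 72 h incubation with compound. Values come from curve fitting of normalized concentration-response data.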
KB-V1 MDR tox: KB-V1 MDR subline cytotoxicity; Potency, µM (series often up to 46.1 µM), hits mostly cytotoxic; KB-V1 MDR cells viability, CellTiter-Glo, 72 h; 400,000 compounds, 3.4% hits; also: nearly all actives have a fitted effect of over 60% in size
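qHTS viability screen in drug-selected KB-V1 MDR cells: 72 h compound treatment at 37 degrees C, ATP luminescence end point.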
HT1080NT lethal: kills 2HG-producing HT-1080-NT fibrosarcoma cells; HT-1080-NT fibrosarcoma viability, CellTiter-Glo ATP luminescence, 48 h; 360,000 compounds, 1.6% hits; AID 686970; Potency, µM (doses to about 46.1 µM), inactives show at the top dose activity, negative = less viability, actives largely listed as cytotoxic;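 also: NT is the 2HG producing partner of a matched IDH1 knockdown line; 0% = DMSO-treated cells and -100% = media-only wells without cells; nearly all actives have a fitted effect of over 55% in size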
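HT-1080-NT fibrosarcoma cells (2HG-overproducing), 750 cells/well in RPMI with 5% FBS, dosed after 2 h and incubated 48 h at 37C. CellTiter-Glo luminescence normalized to DMSO and no-cell wells; concentration-response curves fitted and classed.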
HT1080 IDH1KD tx: kills HT-1080 cells with IDH1 knockdown; 360,000 compounds, 2% hits; HT-1080 IDH1 knockdown viability, ATP luminescence, 48 h; AID 686971; Potency, µM (highest dose often 46.1 µM), without a hit: at the highest dose activity, negative = toxicity, hits mostly cytotoxic;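 also: 0% = DMSO wells and -100% = cell-free medium wells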
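Viability of IDH1-knockdown HT-1080 fibrosarcoma cells was assessed by CellTiter-Glo after 48 h at 37 °C with titrated compound; concentration-effect curves were classified by fit quality and response size.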
DT40 TDP1 CPT: DT40-hTDP1 cell growth loss with CPT | Potency, µM (series often up to 46.2 µM), without a hit: at the top dose activity change, negative = growth inhibition, usual class: inhibitors | chicken DT40 Tdp1-/-;hTDP1 cells + 20 nM CPT, ATP luminescence, 48 h | 420,000 compounds, 12% hits; also: nearly all actives have a fitted effect of over 55% in size
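Chicken DT40 Tdp1-/- cells complemented with human TDP1, 400 cells/well, exposed to compounds plus 20 nM camptothecin for at least 48 h at 37 C; viability read as ATP content by CellTiter-Glo luminescence.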
Starred values were filed as active, the others as inactive; i = inactive; ? = inconclusive; nt = not tested or not shown; ! = a repeat was not active; [ ] = dose if it differs, or a comment. Calls follow the shape of the dose curve; as a rule, active = well fitted curve in the direction sought with a large enough effect; inconclusive = small, poorly fitted or top-dose-only effect, or another doubt; inactive = no such curve, though single readings can be large; an effect the other way counts as inactive or inconclusive. Unless noted, % is scaled to controls: 0 for no effect and ±100 for the full control effect; potency is read from the fitted curve at half-maximal effect.

SMILES	DT40 TDP1 no CPT	KB-3-1 tox	KB-V1 MDR tox	HT1080NT lethal	HT1080 IDH1KD tx	DT40 TDP1 CPT
O=C(Nc1ccc2c(c1)OCO2)c1cc(C2CCCCN2S(=O)(=O)c2cccs2)on1 (stereo not drawn)	23.1µM*	i	i	-7.6%	-21.6%	?
Cc1cc(Nc2ccccc2)c2c([N+](=O)[O-])cc(C)c(C)c2n1	23.1µM*	i	i	-15.2%	-15.0%	9.2µM*
CCNC(=O)N1c2ccc(OCC)cc2C(C)=CC1(C)C	18.4µM*	i	i	22.8%	15.6%	?
Cc1ccccc1OCCSc1nnc(-c2ccc([N+](=O)[O-])cc2)o1	-16.6%	i	i	nt	nt	-25.5%
CSC(=Nc1ccccc1)N=C(SCc1ccccc1)N(C)C	1.3µM*	4.11µM*	5.8µM*	20.6µM*	13µM*	1.16µM*
CN1CCc2c(sc(NC(=O)C3COc4ccccc4O3)c2C(N)=O)C1 (stereo not drawn)	?	i	i	-7.8%	-18.3%	?
COc1ccc(CCNC(=S)Nc2cccc(C)c2)cc1	16.4µM*	i	i	-10.7%	-7.1%	?
Cc1ccc2c(c1)C(c1ccccc1)N(C(=O)c1ccc(Br)o1)CC(=O)N2 (stereo not drawn)	20.6µM*	i	i	?	-22.4%	20.6µM*
O=C(CN1CCN(c2ccc(Cl)cc2)CC1)Nc1cccc(F)c1	?	?	?	-14.7%	-11.4%	-27.7%
COC[C@@H]1CCCN1[C@H]1CS(=O)(=O)N[C@@H]1COCc1ccccc1	1.3%	i	i	6.4%	21.0%	-12.8%
CCOC(=O)c1c(C)c(C)n2c1NC(=O)C2	-10.3%	i	i	24.1%	-0.8%	?
O=C(COC(=O)c1cc(=O)[nH]c(=O)[nH]1)Nc1cccc(S(=O)(=O)N2CCOCC2)c1	5.1%	i	i	16.0%	8.2%	0.6%
COc1ccc2c(Sc3ccccc3)c(C(=O)N3CCC(C)CC3)[nH]c2c1	?	i	i	nt	nt	20.6µM*
COc1ccc(C(=O)NCCNc2nc3cc(C)cc(C)c3cc2C#N)nc1	-20.4%	i	i	20.7%	19.5%	-6.6%
COc1ccc(-c2noc(CSc3nnc(-c4ccncc4)n3-c3ccc(C)c(C)c3)n2)cc1	13µM*	nt	nt	nt	nt	14.6µM*
CCOC(=O)C1(CCOc2ccccc2)CCN(Cc2cccc(OC)c2)CC1	14.6µM*	?	?	-20.7%	-23.0%	23.1µM*
CC1=C(c2ccccc2)C(O)(c2ccccc2)C(C)C1=O (stereo not drawn)	16.4µM*	?	?	?	?	16.4µM*
CCOc1ccc(NC(=O)CN2CCN(CC(=O)Nc3ccc(Cl)c(C(F)(F)F)c3)CC2)cc1	9.2µM*	i	i	?	?	11.6µM*
CN(C)c1nc2cc3c(cc2cc1CN(CC1CCCO1)C(=O)c1cccc(F)c1)OCO3 (stereo not drawn)	-2.9%	nt	nt	nt	nt	17.6%[9.04 µM]
CC1CCCN(c2nc3c(c(=O)[nH]c(=O)n3C)n2CCSc2nc3ccccc3o2)C1 (stereo not drawn)	-17.9%	i	i	0.2%	0.0%	-7.1%
CCC1CCCCN1C(=O)CCc1nnc(C2CCCCC2)o1 (stereo not drawn)	2.8%	i	i	4.4%	1.4%	3.3%
CCS(=O)(=O)N1CCCC(c2nc(-c3cccc(OC)c3)no2)C1 (stereo not drawn)	-21.0%	i	i	3.6%	2.1%	-28.7%
CCn1c2ccccc2c2cc(NC(=O)CNCc3ccccc3OC)ccc21	5.8µM*	?	?	3.66µM*	6.51µM*	5.17µM*
CCn1c(C(=O)Nc2c(C)cccc2C)cc2sc(Cl)cc21	?	i	i	nt	nt	-25.0%
Cn1ccsc1=NC(=O)c1ccc(OC(F)(F)F)cc1	-27.8%	i	i	-12.4%	?	7.6%
SMILES	DT40 TDP1 no CPT	KB-3-1 tox	KB-V1 MDR tox	HT1080NT lethal	HT1080 IDH1KD tx	DT40 TDP1 CPT
CCOc1ccc(CCNC(=O)C(O)c2ccccc2)cc1 (stereo not drawn)	-27.6%	i	i	5.7%	-0.2%	4.0%
Cc1ccc([N+](=O)[O-])c(OCCN2CCC(Cc3ccccc3)CC2)c1	?	?	20.6µM*	20.6µM*	16.4µM*	?
CCN1CCCC1CN(Cc1cc2ccc(C)cc2[nH]c1=O)C(=S)Nc1cccc(OC)c1 (stereo not drawn)	29.1µM*	i	i	?	18.4µM*	?
COc1cc(OC)c2c(-c3cccc(/C=C/c4ccc(F)cc4)c3)cc(=O)oc2c1	18.4µM*	i	i	-0.9%	-9.3%	20.6µM*
COc1cc(/C=N/N2CCN(c3ccccc3OC)CC2)ccc1OC(C)=O	-1.9%	i	i	1.6%	0.1%	-7.4%
CCCC(c1nnnn1C1CCCC1)N1CCN(c2ccccc2F)CC1 (stereo not drawn)	23.1µM*	i	i	-9.3%	-1.1%	?
CC(C)(C)n1nnnc1C(c1cc2ccccc2o1)N1CCCC1 (stereo not drawn)	-29.5%	i	?	4.9%	11.4%	-13.3%
COc1ccccc1NC(=O)C1=C(C)Nc2nc3ccccc3n2C1c1ccccc1Cl (stereo not drawn)	?	i	?	nt	nt	14.6µM*
